Source: PubChem BioAssay (NCI)
This is part of a sample that, as a whole, favours compounds with a hit. Of some 83,000 tested, about 20% had one in any assay.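 Cells were grown in 96-well plates and exposed to the test compound at a single concentration for 48 hours; results are reported as percent growth, with values below 10 considered active.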 A number with no mark means an inactive call. The source made the active and inactive calls.

Legend:
Test in all cases: NCI-60 one-dose screen, 48 h (100 = growth as untreated, 0 = no growth, -100 = all killed)
Details in all cases: 10 µM unless noted
DU-145 prostate = test system: DU-145 prostate
K-562 leukemia = test system: K-562 leukemia
MALME-3M melanoma = test system: MALME-3M melanoma
MDA-MB-231 breast = test system: MDA-MB-231 breast
RXF 393 renal = test system: RXF 393 renal
SF-268 CNS = test system: SF-268 CNS
SF-295 CNS = test system: SF-295 CNS
SF-539 CNS = test system: SF-539 CNS
UACC-257 melanoma = test system: UACC-257 melanoma
M14 melanoma = test system: M14 melanoma
HCT-15 colon = test system: HCT-15 colon
HT29 colon = test system: HT29 colon
SNB-75 CNS = test system: SNB-75 CNS
SNB-19 CNS = test system: SNB-19 CNS
U251 CNS = test system: U251 CNS
SK-MEL-5 melanoma = test system: SK-MEL-5 melanoma
UACC-62 melanoma = test system: UACC-62 melanoma
LOX IMVI melanoma = test system: LOX IMVI melanoma
SK-MEL-28 melanoma = test system: SK-MEL-28 melanoma
PC-3 prostate = test system: PC-3 prostate

Row | Structure (SMILES) | growth (DU-145 prostate) [%] | growth (K-562 leukemia) [%] | growth (MALME-3M melanoma) | growth (MDA-MB-231 breast) | growth (RXF 393 renal) | growth (SF-268 CNS) | growth (SF-295 CNS) [%] | growth (SF-539 CNS) | growth (UACC-257 melanoma) | growth (M14 melanoma) [%] | growth (HCT-15 colon) [%] | growth (HT29 colon) [%] | growth (SNB-75 CNS) | growth (SNB-19 CNS) | growth (U251 CNS) | growth (SK-MEL-5 melanoma) | growth (UACC-62 melanoma) | growth (LOX IMVI melanoma) | growth (SK-MEL-28 melanoma) | growth (PC-3 prostate) [%]
1 | COc1ccc(-c2ccc3c(c2)sc2nc(-c4ccc(F)cc4)cn23)cc1 | 60.3 | 76.6 | 101% | 93.5% | 98.8% | 110% | 32.5 | 100% | 80.9% | 98 | 74.9 | 82.8 | 98.9% | 103% | 83.3% | 33.1% | 65% | 102% | 105% | 
2 | CC(C)C(NC(=O)C1(NC(=O)OCc2ccccc2)CCCC1)C(=O)O (stereo not drawn) | 118 | 91.7 | 111% | 105% | 134% | 111% | 112 | 111% | 89.2% | 102 | 112 | 105 | 92.3% | 103% | 86.7% | 102% | 106% | 90.2% | 107% | 
3 | COC(=O)/C=C1\S/C(=N\NS(=O)(=O)c2ccc(C)cc2)N(c2ccccc2)C1=O | 105 | 84.5 | 110% | 109% | 111% | 98% | 105 | 100% | 99.5% | 107 | 98.7 | 117 | 83.8% | 97% | 102% | 100% | 95.2% | 98.7% | 104% | 
4 | COc1ccc(-c2nc3ccc4[nH]ncc4c3c3c2CCCC3)cc1B(O)O | 45.9 | 59.8 | 75% | 69.3% | 6.38% (active) | 56.3% | 56.3 | 52.8% | 88.5% | 46.5 | 34.4 | 67.2 | 18.9% | 82.7% | 78% | 73.8% | 47.1% | 40.4% | 68.1% | 
5 | O=C(NC(Cc1nnc2n(Cc3ccccc3)c(=O)c3c4c(sc3n12)CCCC4)c1ccc(Cl)cc1)c1ccccc1 (stereo not drawn) | 96.7 | 91.9 | 75.4% | 83.2% | 34.3% | 102% | 71.7 | 80.2% | 105% | 68 | 68.3 | 89.1 | 73.7% | 88.5% | 91.8% | 81.9% | 63.1% | 79.4% | 103% | 
6 | COc1ccc2occ(C3=C(c4c[nH]c5ccccc45)C(=O)N(O)C3=O)c2c1 | 102 | 87.3 | 112% | 69% | 107% | 91.8% | 105 | 102% | 99% | 94.2 | 100 | 99.7 | 99.7% | 91.8% | 91.7% | 92.7% | 80.2% | 58.4% | 114% | 
7 | COc1cccc(/C=C/C(=O)c2c(C)nc3ccccc3c2/C=C/c2ccc(C)cc2)c1OC | 52.3 | 17.3 | 79.1% | 63.8% | 53.8% | 70.3% | 65.7 | 72.8% | 67.5% | 73.7 | 19 | 29.7 | 42.4% | 70.2% | 55.3% | 66% | 43.6% | 39% | 40.9% | 
8 | CS(=O)(=O)c1ccc(Nc2nc(N[C@H]3CCCC[C@H]3N)nc3cc[nH]c(=O)c23)cc1 | 14.4 | 10.9 | -31.9% (active) | -12.9% (active) | -54.7% (active) | -22.8% (active) | 31.4 | -11.8% (active) | -5.02% (active) | 43.5 | 102 | 15.5 | 4.36% (active) | 4.85% (active) | 4.89% (active) | -40.1% (active) | -33.9% (active) | -10.7% (active) | 3.17% (active) | 14.2
